# Test results: PubChem BioAssay AID1117361 (Southern Research Institute, 2015)
# In all, about 3,600 compounds went through this assay and about 900 (25%) were called active. A selection follows. Potency and affinity values are given separately. A number with no mark means an inactive call. No rule for the calls is given here.
# Molecular target: Protein Tat (Human immunodeficiency virus type 1 group M subtype B (isolate HXB2)) (UniProt P04608)
# Test: HIV-1 Tat–TAR interaction blockers – biochemical, fluorescence polarization, FAM-labeled TAR RNA, counter-screen for Vif-APOBEC3G degradation inhibitor project, dose response (AID 1117361)
# Details: Tat-TAR RNA binding; series mostly up to 100 µM; inhibition: at the top concentration
Structure (SMILES),inhibition,outcome
CCOc1ccccc1C(=S)NC1CCCCC1,4.34%,–
CCOC(=O)C(NC(=O)NC1CCCCC1)(c1ccccc1)C(F)(F)F (configuration not stated),2.03%,–
COc1cc(CN2CCNC(=O)C2CC(=O)N(Cc2nccn2C)C(C)C)cc(OC)c1 (configuration not stated),24.7%,–
CCOCC(=O)Nc1nc2ccc(OC)cc2s1,–,inactive
CC(NC(=O)c1cccs1)C(c1cccs1)N1CCN(Cc2ccccc2)CC1 (configuration not stated),1.36%,–
COCCCN1C(=O)C(O)=C(C(C)=O)C1c1ccccn1 (configuration not stated),15.5%,–
CCOc1ccc(OCC)c(S(=O)(=O)NCc2ccc3c(c2)OCO3)c1,1.35%,–
COC(=O)CC(NS(=O)(=O)c1cccs1)c1cccc2ccccc12 (configuration not stated),0.68%,–
Cc1ccc(SCCNC(=O)c2cccc([N+](=O)[O-])c2C)cc1,2.03%,–
CCOC(=O)Cn1c(=O)oc2cc(S(=O)(=O)Nc3c(C)cc(C)cc3C)ccc21,–,inactive
CCOc1ccc(Br)cc1/C=N/O,–,inactive
O=C(CN1C(=O)c2ccccc2C1=O)NCC(=O)OCC(=O)c1cccc([N+](=O)[O-])c1,–,inactive
O=C1CN(C(=O)COC(=O)C23CC4CC(CC(O)(C4)C2)C3)c2ccccc2N1,–,inactive
COc1ccc(NC(=O)CCc2nc(-c3ccccc3F)no2)cc1,1.36%,–
O=C(NCCCN1CCOCC1)c1ccc(Br)s1,6.08%,–
CC1CCN(C(=O)CCc2nc3cc(S(=O)(=O)N(C)C)ccc3n2C)CC1,7.43%,–
CCC(CC)NC(=O)Nc1ccc(F)cc1F,–,inactive
CCC(CC)c1nc2cc(OC)c(OC)cc2c(=O)o1,3.38%,–
Oc1ccc(C2Nc3cccc4cccc(c34)N2)c(O)c1,–,inactive
CCOC(=O)C1CCCC12Nc1cccc3cccc(c13)N2 (configuration not stated),3.67%,–
CCCCc1nc2sc3c(=O)[nH]cnc3c2c2c1CCCC2,2.47%,–
Cc1cccnc1Nc1nc(-c2ccc(O)c(O)c2)cs1,–,inactive
CC(C)(C)C(=O)OCc1nc(-c2ccc(O)c(O)c2)cs1,14%,–

Structure (SMILES),inhibition,outcome
CCc1nnc(NC(=O)c2ccc(S(=O)(=O)N(CC(C)C)CC(C)C)cc2)o1,–,inactive
CCCNC(=O)c1ccc(-c2nc3ccccc3s2)s1,2.41% [at 50 µM],–
Cc1nnc(SCCCn2c(N3CCN(c4ccccc4)CC3)nc3c2c(=O)[nH]c(=O)n3C)s1,7.5%,–
NCCCSC1=NCCCN1,0.68%,–
COc1ccccc1NC(=O)C1=C(C)Nc2nnnn2C1c1ccccn1 (configuration not stated),3.38%,–
CCCCCOC(=O)C1=C(C)Nc2nnnn2C1c1ccccc1Cl (configuration not stated),–,inactive
COc1cccc(N2C(=O)C3ON(c4ccccc4)C(c4cccs4)C3C2=O)c1 (configuration not stated),2.03%,–
COc1ccc(N2CCN(CC(=O)c3c(C)n(C)c4ccc(OC)cc34)CC2)cc1,1.65%,–
CN1CCN(CCCNC(=O)C2CC(=O)N(C3CCCCC3)C2)CC1 (configuration not stated),–,inactive
C=CCn1c(C)cc(C(=O)COC(=O)C2CC(=O)N(Cc3ccccc3)C2)c1C (configuration not stated),16.9%,–
CC1C/C(=N/N2C(=O)CSC2=S)CC(C)(C)C1 (configuration not stated),22.5%,–
COCCNc1nc2c(c(=O)n(C)c(=O)n2C)n1Cc1cccc(C)c1,5.46%,–
CCOc1cc(C(=O)Nc2cc(C)ccn2)cc(OCC)c1OCC,0.68%,–
COc1ccc(S(=O)(=O)n2nc(OC(=O)c3ccc(C)cc3)cc2N)cc1,–,inactive
Nc1ccc(N=Nc2ccc(O)cc2)c(N)n1,–,inactive
COCCn1c(SCC(=O)N2CCC(C)CC2)nc2c([nH]c3ccccc32)c1=O,8.35%,–
Cn1nc(C(F)(F)F)c2cc(C(=O)NC3CC3)sc21,6.76%,–
O=[N+]([O-])c1ccc(CNc2ccc(F)cc2)s1,–,inactive
COc1cccc(CN2CCSCC2)c1,–,inactive
CCOc1ccc(N(CC(=O)Nc2cccc(OC)c2)S(=O)(=O)c2c(C)noc2C)cc1,–,inactive
CCN1CCN(S(=O)(=O)c2cccs2)CC1,–,inactive
O=[N+]([O-])c1ccc(O)c2ncccc12,21.4%,–
O=c1c2ccccc2c(-c2ccccc2)nn1-c1cc(Cl)ccc1[N+](=O)[O-],4.77%,–

Structure (SMILES),inhibition,outcome
Cc1ccccc1CS(=O)(=O)Cc1ccc(C(=O)N2CCOCC2)o1,12.2%,–
O=C(COC(=O)Cc1cccc(C(F)(F)F)c1)NCC1CCCO1 (configuration not stated),10.8%,–
COc1ccc(CC(=O)Nc2ccc(-c3csc(C)n3)cc2)cc1,2.03%,–
O=C(O)/C=C/c1ccc(S(=O)(=O)N2CCN(CCN3C(=O)C4C5C=CC(C5)C4C3=O)CC2)cc1 (configuration not stated),3.3%,–
COc1ccc(-n2c(SCC(=O)NNC(=O)c3ccccc3C)nnc2-c2ccncc2)cc1,0.68%,–
CC(C)(C)c1cc(N/C=C\c2nnnn2-c2ccc(Br)cc2)no1,–,inactive
COc1ccc(/C=N/NC(=O)Cn2cnc3c2c(=O)n(C)c(=O)n3C)c(OC)c1OC,–,inactive
O=C(Nc1ccc2c(c1)oc1ccccc12)c1cccnc1,5.41%,–
CC(/C=C/c1ccco1)=N\NC(=O)c1cccnc1,–,inactive
CCCCn1cnc2c1c(=O)n(C)c(=O)n2C,–,inactive
O=C(c1cc(COc2ccc(F)cc2F)on1)N1CCN(C2CCCC2)C(=O)C1,4.34%,–
CC(C)CCn1cnc2c([nH]c3cccc(Cl)c32)c1=O,2.03%,–
CCCS(=O)(=O)N1CCC(C(=O)NCCCN(CC)c2cccc(C)c2)CC1,2.73%,–
CCc1nnc(NC(=O)C(NS(=O)(=O)c2ccc3c(c2)OCCO3)C(C)C)s1 (configuration not stated),2.7%,–
Nc1nc(SCc2nc(-c3ccccc3)no2)[nH]c(=O)c1-c1ccccc1,0.68%,–
Cc1ccc(-c2nnn(CC(=O)N(c3ccc(F)cc3)C(C(=O)NC3CCCC3)c3ccco3)n2)o1 (configuration not stated),–,inactive
O=C(CC(=O)NN=Cc1ccc2c(c1)CCC2)NN=Cc1ccc2c(c1)CCC2,–,inactive
O=S(=O)(c1ccc(NC(=S)N/N=C/c2ccc(O)c(O)c2)cc1)N1CCOCC1,–,inactive
Cc1[nH]c2ccccc2c1C(=O)CN1CCC(C(N)=O)(N2CCCCC2)CC1,13.5%,–
C[C@H](NC(=O)c1ccco1)C(=O)Nc1cccc([N+](=O)[O-])c1,–,inactive
CCNS(=O)(=O)c1ccc(NS(=O)(=O)c2cc(C)ccc2C)cc1,7.5%,–
N/C(=N\OC(=O)COc1ccc2ccccc2c1)c1ccccn1,0.68%,–
Cc1ccc(-c2nn3c(C)nnc3s2)cc1NC(=O)CSc1ccc(Cl)cc1,–,inactive

Structure (SMILES),inhibition,outcome
COc1ccc(C)cc1-n1c(SCC(=O)Nc2cc(C)on2)nc2sc(C)c(C)c2c1=O,–,inactive
CCCCn1c(CCNC(=O)CC)nc2ccccc21,2.7%,–
CCC(C)(C)NC(=O)C(c1ccc(F)cc1)N(Cc1ccco1)C(=O)c1cnccn1 (configuration not stated),–,inactive
CC(OC(=O)c1cccnc1)C(=O)NCc1ccc2c(c1)OCO2 (configuration not stated),–,inactive
O=C(COC(=O)c1ccccc1Br)Nc1nnc(-c2ccccc2)o1,–,inactive
Cc1cc(C)cc(NC2=CC(=O)CC(c3ccco3)C2)c1 (configuration not stated),2.47%,–
O=C(O)CCCC(=O)NCCc1cccc(Cl)c1,3.41%,–
COc1ccc(OC)c(C(=O)CSc2nnnn2C)c1,–,inactive
COc1ccc(CSc2nnnn2C)cc1F,–,inactive
CCOC(=O)C1(CCOC)CCN(Cc2cnc(-c3cccc(C)c3)nc2)CC1,–,inactive
CCOC(=O)c1c(C)[nH]c(C(=O)COC(=O)CSCC(=O)N(CC)CC)c1C,5.41%,–
Cc1ccc(-c2csc(NC(=O)c3ccc(-c4ccccc4)cc3)n2)o1,5.41%,–
Cc1ccc(NCc2nnc(SCc3ccc(C#N)cc3)n2Cc2ccco2)c(C)c1,11.5%,–
c1ccc(Nc2ccccn2)cc1,0.68%,–
CN(Cc1nc(-c2cccnc2)no1)S(=O)(=O)c1ccccc1,1.35%,–
Cc1cccc2c1c1ccc3c(c1n2C)C(=O)C=CC3=O,11%,–
CCOC(=O)c1csc(N)c1-c1ccc([N+](=O)[O-])cc1,–,inactive
CCOc1ccc(NC(=O)C2CCCN(S(=O)(=O)c3c(C)nn(C)c3C)C2)cc1 (configuration not stated),1.65%,–
COc1ccccc1N1CCN(C(=O)c2oc3cc(C)c(C)cc3c2C)CC1,–,inactive
CC(C)c1ccc(-c2nc(N3CCCCCC3)nc3n[nH]c(N)c23)cc1,–,inactive
Cc1ccc(S(=O)(=O)N(CC(=O)NCCC2=CCCCC2)Cc2ccccc2F)cc1,–,inactive
O=[N+]([O-])c1ccc2c(c1)S(=O)c1ccccc1-2 (configuration not stated),–,inactive
COC(=O)CSc1nc2cc(C)cc(C)c2cc1C#N,4.09%,–

Structure (SMILES),inhibition,outcome
COc1cccc(C(=O)Nc2nc3c(s2)CN(C)CC3)c1,10.1%,–
NC(=S)N=Nc1c(O)n(C2OC(=O)c3ccccc32)c2ccccc12 (configuration not stated),3.41%,–
CCOc1ccccc1C(=O)NCC(=O)OCC(=O)NCCc1ccc(S(N)(=O)=O)cc1,10.1%,–
COC(=O)c1c(C)[nH]c(C=O)c1-c1ccccc1,–,inactive
COC(=O)C(O)(CC(=O)c1ccc(OC)cc1)C(F)(F)F (configuration not stated),2.03%,–
CCCC(NCC(=O)Nc1ccccc1C(=O)NC1CC1)c1ccccc1 (configuration not stated),–,inactive
O=C(C1CCC(CNS(=O)(=O)c2cccc3cccnc23)CC1)N1CCCC1 (configuration not stated),–,inactive
COc1ccc(NC(=O)C2CCCN2S(=O)(=O)c2cccc3cccnc23)c(OC)c1 (configuration not stated),0.68%,–
O=C(Nc1ccc(-c2noc(-c3cccs3)n2)cc1)c1cccnc1,2.05%,–
COc1ccc(-c2nc(C(N)=O)c3[nH]c(=O)n(-c4cccc(Cl)c4)c3n2)cc1OC,2.7%,–
O=c1cc(-c2ccc(O)cc2)oc2cc(O)c(C3OC(CO)C(O)C(O)C3O)c(O)c12 (configuration not stated),21.4%,–
CSCCC(NC(=O)C1CCC(C)CC1)C(=O)NCc1ccco1 (configuration not stated),6.82%,–
Cc1ccc(-n2c(SCC(N)=O)nc3c([nH]c4ccccc43)c2=O)cc1,1.35%,–
CN1C(=O)c2ccccc2C(C(=O)O)C1c1cccc(F)c1 (configuration not stated),1.36%,–
Cc1cc(O)c(C(C)C)cc1N=Cc1ccc([N+](=O)[O-])cc1,–,inactive
Cc1ccc(-n2ncc3c(=O)[nH]cnc32)c(C)c1,–,inactive
O=C(NC1CCCCC1)C(c1ccc(Cl)cc1)N(C(=O)c1ccccn1)c1cccnc1 (configuration not stated),–,inactive
COc1ccccc1NC(=O)c1cc2ccc(O)cc2o/c1=N\O,–,inactive
COC(=O)CSc1nnc(CNC(=O)Cc2ccccc2)n1-c1ccccc1OC,1.36%,–
CCOC(=O)CSc1nnc(CNC(=O)c2cc(OC)c(OC)c(OC)c2)n1C,–,inactive
